Results from PubChem BioAssay (NCATS).
Several values for one entry are separate records, joined by “and”; a condition that tells them apart may be missing. Equal entries are not always repeated. Records with an inconclusive call do not appear. Activity calls are given as the source filed them. Unless noted, calls follow the shape of the dose curve; as a rule, active = well fitted curve in the direction sought with a large enough effect; inconclusive = small, poorly fitted or top-dose-only effect, or another doubt; inactive = no such curve, though single readings can be large; an effect the other way counts as inactive or inconclusive.

What was measured:
[1] = molecular target: Cellular tumor antigen p53 (Homo sapiens) (UniProt P04637); experiment: Primary qHTS for small molecule compounds that upregulate eGFP-tagged delta133p53alpha (in N-terminal) cells. (AID 2060322); conditions: NCI-H358 eGFP-delta133p53alpha fluorescence, 24 h; activation: active compounds read high;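 also: 0% = DMSO vehicle and 100% = reference activator; nearly all actives have a fitted effect of over 75% in size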
Sequence of Cellular tumor antigen p53 (Homo sapiens) (P04637 whole entry, looked up): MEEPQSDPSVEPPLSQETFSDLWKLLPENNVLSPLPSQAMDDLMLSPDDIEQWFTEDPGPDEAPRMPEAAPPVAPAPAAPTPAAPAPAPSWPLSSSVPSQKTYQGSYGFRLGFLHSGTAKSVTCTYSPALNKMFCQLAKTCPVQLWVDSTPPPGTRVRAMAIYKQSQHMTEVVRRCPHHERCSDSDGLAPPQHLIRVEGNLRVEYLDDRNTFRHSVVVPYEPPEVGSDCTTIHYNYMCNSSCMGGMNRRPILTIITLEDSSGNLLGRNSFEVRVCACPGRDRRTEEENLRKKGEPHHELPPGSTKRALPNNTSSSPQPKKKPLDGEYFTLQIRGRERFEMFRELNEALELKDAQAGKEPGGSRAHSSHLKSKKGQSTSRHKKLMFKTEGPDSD
How it was run: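 NCI-H358 cells pre-induced 24 h with 10 ng/ml doxycycline to express N-terminal eGFP-delta133p53alpha, then dosed 24 h at 37C without doxycycline; fixed, Hoechst-stained, GFP intensity by laser scanning cytometry, normalized to DMSO (0%) and 57.5 uM 5-azacytidine (100%).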

[2] = molecular target: Cellular tumor antigen p53 (Homo sapiens) (UniProt P04637); experiment: Primary qHTS for small molecule compounds that upregulate eGFP-tagged delta133p53alpha (in C-terminal) cells. (AID 2060324); conditions: NCI-H358 delta133p53alpha-eGFP (C-terminal tag), GFP fluorescence imaging, 24 h; series mostly up to 57.5 µM;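 also: 0% = DMSO wells and 100% = 57.5 µM 5-azacytidine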
How it was run: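 NCI-H358 cells pre-induced 24 h with 100 ng/ml doxycycline to express delta133p53alpha-eGFP, then dosed in doxycycline-free medium for 24 h at 37C. Fixed, Hoechst-stained; GFP intensity by laser scanning cytometry, normalized to DMSO wells.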

[3] = molecular target: Aldehyde dehydrogenase, mitochondrial (Homo sapiens) (UniProt P05091); experiment: qHTS for Inhibitors of the Aldehyde Dehydrogenase Family (ALDH2) Validation screens (AID 2061302; active = well fitted inhibition curve with a large enough effect; title and protocol of this record describe different tests; also: potency is read from the fitted curve at half-maximal effect); conditions: ALDH inhibition qHTS; series mostly up to 42.6 µM
[4] = molecular target: Retinaldehyde dehydrogenase 3 (Homo sapiens) (UniProt P47895); experiment: qHTS for Inhibitors of the Aldehyde Dehydrogenase Family (ALDH1A3) Validation screen (AID 2061312); conditions: ALDH1A3 enzyme inhibition qHTS validation, fluorescence; series mostly up to 42.4 µM; also: % is scaled to controls: 0 for no effect and ±100 for the full control effect; nearly all actives have a fitted effect of over 45% in size
[5] = qHTS for Inhibitors of the Aldehyde Dehydrogenase Family (ALDH1A2, ALDH1A3, ALDH2, ALDH3A1) (AID 2061307); conditions: ALDH inhibition qHTS; series mostly up to 50.3 µM; also: % is scaled to controls: 0 for no effect and ±100 for the full control effect; nearly all actives have a fitted effect of over 50% in size
[6] = molecular target: Retinaldehyde dehydrogenase 3 (Homo sapiens) (UniProt P47895); experiment: qHTS for Inhibitors of the Aldehyde Dehydrogenase Family (ALDH1A3) Confirmatory screens (AID 2061311); conditions: ALDH inhibition qHTS; series mostly up to 46 µM; also: potency is read from the fitted curve at half-maximal effect; nearly all actives have a fitted effect of over 60% in size
[7] = molecular target: Aldehyde dehydrogenase 1A1 (Homo sapiens) (UniProt P00352); experiment: qHTS for Inhibitors of the Aldehyde Dehydrogenase Family (ALDH1A1) Confirmatory screens (AID 2061316); conditions: ALDH inhibition qHTS; series mostly up to 47.3 µM; also: nearly all actives have a fitted effect of over 65% in size; also: potency is read from the fitted curve at half-maximal effect
[8] = molecular target: Aldehyde dehydrogenase, mitochondrial (Homo sapiens) (UniProt P05091); experiment: qHTS for Inhibitors of the Aldehyde Dehydrogenase Family (ALDH2) Primary screen (AID 2061308); conditions: ALDH2 enzyme inhibition qHTS, 1536-well; series mostly up to 56 µM;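 also: plate controls were vehicle for no effect and reference inhibitor for full effect; nearly all actives have a fitted effect of over 55% in size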
[9] = molecular target: Retinaldehyde dehydrogenase 3 (Homo sapiens) (UniProt P47895); experiment: qHTS for Inhibitors of the Aldehyde Dehydrogenase Family (ALDH1A3) Primary screen (AID 2061315); conditions: ALDH inhibition qHTS; series mostly up to 56 µM;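 also: plate controls were DMSO vehicle for no effect and reference inhibitor for full effect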
[10] = BET inhibitor-based combinations targeting novel dependencies in MECOM-rearranged (r) AML: SET-2 cell line (AID 2202231); conditions: SET-2 AML cells viability, CellTiter-Glo luminescence, 48 h; viability: active compounds read low, concentration not given here;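 also: plate controls were DMSO treated cells for no effect and wells without cells for full effect; nearly all actives have a fitted effect of over 35% in size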
How it was run: (§1)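 A 48 hr incubation preceded viability reading by CellTiter-Glo, with 15 min room-temperature development. Dose series had 11 points; normalization used DMSO and empty wells; AUC was computed and mean-centered per line as Z-AUC.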

[11] = BET inhibitor-based combinations targeting novel dependencies in MECOM-rearranged (r) AML: UCSD-AML1 cell line (AID 2202235); conditions: UCSD-AML1 AML cells viability, CellTiter-Glo, 48 h; series mostly up to 46 µM;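 also: plate controls were DMSO vehicle wells for no effect and blank wells for full effect; nearly all actives have a fitted effect of over 40% in size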
How it was run: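 Each compound is tested in an 11-point concentration series against 500 seeded cells/well for 48 hr. The luminescent viability signal is normalized to DMSO and blank wells, then reduced to AUC and a cell-line-centred Z-AUC.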

[12] = BET inhibitor-based combinations targeting novel dependencies in MECOM-rearranged (r) AML: AML-191 cell line (AID 2202236;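 also: plate controls were vehicle wells for no effect and wells without cells for full effect; nearly all actives have a fitted effect of over 35% in size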); conditions: AML-191 viability, CellTiter-Glo luminescence, 48 h; series mostly up to 46 µM
How it was run: as §1

[13] = BET inhibitor-based combinations targeting novel dependencies in MECOM-rearranged (r) AML: AML-194 cell line (AID 2202237;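 also: plate controls were vehicle wells for no effect and wells without cells for full effect; nearly all actives have a fitted effect of over 40% in size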); conditions: AML-194 (MECOM-r AML) viability, CellTiter-Glo, 48 h; series mostly up to 46 µM
How it was run: as §1

[14] = molecular target: Aldehyde dehydrogenase, mitochondrial (Homo sapiens) (UniProt P05091); experiment: qHTS for Inhibitors of the Aldehyde Dehydrogenase Family (ALDH2) Confirmatory screens (AID 2061303; active = well fitted inhibition curve with a large enough effect; title and protocol of this record describe different tests; also: potency is read from the fitted curve at half-maximal effect; nearly all actives have a fitted effect of over 45% in size); conditions: ALDH inhibition qHTS; series mostly up to 45.4 µM
[15] = molecular target: Retinal dehydrogenase 2 (Homo sapiens) (UniProt O94788); experiment: qHTS for Inhibitors of the Aldehyde Dehydrogenase Family (ALDH1A2) Confirmation screens (AID 2061314); conditions: ALDH1A2 enzyme inhibition qHTS confirmation; series mostly up to 45.9 µM; also: % is scaled to controls: 0 for no effect and ±100 for the full control effect; nearly all actives have a fitted effect of over 65% in size

C[C@]12N[C@H](Cc3ccccc31)c1ccccc12
inactive: activation [1] -0.686% | Potency [2] | Potency [3] | Potency [4]

N#CC(C#N)=Cc1ccc(O)c(O)c1
active: Potency [6] 0.798 µM | Potency [7] 20.1 µM
inactive: activation [1] 23.2% and -8.42% | Potency [2] | Potency [3] | Potency [5]

Clc1cc(I)cc(Cl)c1NC1=NCCN1
inactive: activation [1] -24.7% | Potency [2] | Potency [3] | Potency [4]

CC(C)(C)OC(=O)NC1[C@H]2CNC[C@@H]12 (stereo not given in full)
inactive: activation [1] -12.9% | Potency [2] | Potency [3]

Cc1nccc2c1[nH]c1ccccc12
inactive: activation [1] -18.9% | Potency [2] | Potency [3] | Potency [4]

CC(N)c1cccc(Cl)c1Cl (stereo not given)
inactive: activation [1] -35.4% | Potency [2] | Potency [3] | Potency [4]

NCCc1c[nH]c2ccc(O)cc12
inactive: activation [1] -1.52% | Potency [2] | Potency [3]

C#CCOC(=O)C1=CCCN(C)C1
inactive: activation [1] -28.1% | Potency [2] | Potency [3] | Potency [4]

CC(O)(CS(=O)(=O)c1ccc(F)cc1)C(=O)Nc1ccc(C#N)c(C(F)(F)F)c1 (stereo not given)
inactive: activation [1] -7.17% and -30.6% and 1.43% | Potency [2] | Potency [3] | Potency [8] | Potency [4] | Potency [9] | viability [10] 92.1% | Potency [11] | Potency [12] | Potency [13]

NCCc1c[nH]c2ccccc12
inactive: activation [1] -5.39% | Potency [2] | Potency [3] | Potency [4]

CC(=O)NCCc1c[nH]c2ccccc12
inactive: activation [1] -24.3% | Potency [2] | Potency [3] | Potency [8] | Potency [4] | Potency [9]

C[N+](C)(C)CC#CCOC(=O)Nc1cccc(Cl)c1
active: Potency [3] 10 µM | Potency [14] 10.1 µM | Potency [7] 22.5 µM
inactive: activation [1] 13.3% | Potency [2]

S=C(NC1CCCCC1)N1CCC(c2cnc[nH]2)CC1
inactive: activation [1] 5.67% and -16.8% | Potency [2] | Potency [3] | Potency [8] | Potency [4] | Potency [9]

CN1C[C@H](CNC(=O)OCc2ccccc2)C[C@@H]2c3cccc4c3c(cn4C)C[C@H]21
inactive: activation [1] -6.69% and -23.9% | Potency [2] | Potency [3]

O=C(O)[C@@H]1CCN1
inactive: activation [1] -48.2% | Potency [2] | Potency [3] | Potency [4]

O=C1CC[C@@]2(O)C3Cc4ccc(O)c5c4C2(CCN3CC2CC2)[C@H]1O5 (stereo not given in full)
inactive: activation [1] -10.4% | Potency [2] | Potency [3]

CN1CCc2cc(O)cc3c2[C@H]1Cc1ccc(O)c(O)c1-3
inactive: activation [1] -32.2% | Potency [2] | Potency [3] | Potency [5] | Potency [15] | Potency [7]
active: Potency [6] 12.7 µM
